Screening data from PubChem.
IkB signaling – IkB Signaling; Potency, µM (doses to about 57.1 µM), inactives show at the top dose IkBa stabilization activation; ABC-DLBCL IkBa-CBG/CBR dual luciferase ratio, 4 h; response scale: scaled: untreated 0%, proteasome inhibitor 100%; hit rate 0.04% among 110,000; active = well fitted curve in the direction sought with a large enough effect in the signal ratio, not every such curve was filed as active; inconclusive = small, poorly fitted or top-dose-only effect, or a change in a side signal; the % refers to the signal ratio;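 note: the direction sought is a rising ratio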
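Curves were fitted separately to fusion (green), unfused (red) and ratio luminescence, then classed by r2, magnitude and activity. Cells: OCI-Ly3, 4 h compound plus doxycycline at 37C; 10 uM MG-132 defined full response.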
ALOX15 inhib – qHTS Assay for Inhibitors of 15-hLO (15-human lipoxygenase) | purified 15hLO-1, xylenol orange hydroperoxide absorbance | Potency, µM (doses to about 57.1 µM), for the others: at the highest dose activity change, negative = inhibition, hits mostly inhibitors | AID 887, 2007 | hit rate 1.4% among 74,000; note: % is set by controls: 0 for no effect and ±100 for the full control effect; nearly all actives have a fitted effect of over 55% in size
Target sequence (P16050 whole entry, looked up): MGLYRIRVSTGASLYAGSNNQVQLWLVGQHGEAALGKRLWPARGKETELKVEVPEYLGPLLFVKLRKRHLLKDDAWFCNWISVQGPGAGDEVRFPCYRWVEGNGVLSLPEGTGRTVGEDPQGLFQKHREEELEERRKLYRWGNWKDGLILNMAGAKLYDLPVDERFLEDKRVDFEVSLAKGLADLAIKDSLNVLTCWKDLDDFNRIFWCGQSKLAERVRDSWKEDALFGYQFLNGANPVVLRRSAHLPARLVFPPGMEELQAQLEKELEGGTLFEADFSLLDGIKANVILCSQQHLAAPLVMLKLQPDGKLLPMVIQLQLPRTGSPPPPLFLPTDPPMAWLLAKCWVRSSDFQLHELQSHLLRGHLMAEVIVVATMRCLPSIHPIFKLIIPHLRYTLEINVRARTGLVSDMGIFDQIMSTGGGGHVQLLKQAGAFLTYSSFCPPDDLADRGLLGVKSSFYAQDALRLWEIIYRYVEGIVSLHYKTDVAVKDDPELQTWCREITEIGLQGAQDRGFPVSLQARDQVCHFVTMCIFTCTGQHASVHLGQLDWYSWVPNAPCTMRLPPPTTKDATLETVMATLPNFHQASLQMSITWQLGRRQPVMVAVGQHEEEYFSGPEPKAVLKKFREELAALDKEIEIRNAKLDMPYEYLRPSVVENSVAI
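Readout: Fe(III)-xylenol orange absorbance, 573-to-405 nm ratio as reaction progress. Enzyme 40 nM purified human 15hLO-1, substrate 50 uM arachidonic acid, 6 min RT after 15 min compound preincubation; Hepes pH 7.5 buffer with Triton X-100.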
Tau filament bind – qHTS Assay for Tau Filament Binding | Microtubule-associated protein tau (Homo sapiens), P10636 | recombinant tau filaments, thioflavin S fluorescence, 15 h; filaments grown with octadecylsulfate alongside compound | Potency, µM (top dose mostly 57.1 µM), for inactives: at the highest dose activity change, negative = inhibition | hit rate 2% among 71,000;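 note: % is set by controls: 0 for no effect and ±100 for the full control effect; actives lower thioflavin S fluorescence by blocking filaments or displacing dye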
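Tau 2 uM in ThS buffer dispensed; compound added; 60 uM ODS added (finals 1 uM tau, 30 uM ODS); 15 h 37 C; fluor ex450/em510.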
Hsp90 Hop PPI – qHTS Assay for Disrupters of an Hsp90 Co-Chaperone Interaction; Potency, µM (top dose mostly 57 µM), without a hit: at the highest dose activity change, negative = inhibition; hit rate 0.44% among 71,000; AlphaScreen TPR2A-His6 binding biotin-Hsp90 C-terminal peptide; Hsp90 C-terminal peptide / TPR2A (Hop) interaction, human; AID 595, 2007; active = well fitted curve in either direction with a large enough effect; inconclusive = small, poorly fitted or top-dose-only effect, or another doubt; note: % is set by controls: 0 for no effect and ±100 for the full control effect
CRE-bla Fsk – Cell signaling CRE-BLA (Fsk stim) | CHO CRE-bla reporter (cAMP response element driving beta-lactamase), forskolin EC10, beta-lactamase ratio | Potency, µM (highest dose often 38.2 µM), inactives show top-dose activity change, negative = inhibition, most hits filed as activators | hit rate 2.5% among 71,000; active = well fitted activation curve with a large enough effect in the signal ratio, with a control signal flat, not every such curve was filed as active; inconclusive = small, poorly fitted or top-dose-only effect, or effect the other way, or a change in a side signal; the % refers to the signal ratio; note: % of control where 0% means no effect
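CRE-bla CHO cells stimulated with EC10 NKH 477 (water-soluble forskolin) and compound titrations, 3 h at 37C; beta-lactamase read with CCF4 after 2 h at room temperature. Activity from 460/530 nm emission ratio, AC50 values for positive or negative modulation.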
* = called active by the depositor; ? = inconclusive; . = not tested or not shown; [ ] = remark or other dose. This is a sample that favours compounds with a hit; in the whole collection about 3.6% have one here. Unless noted, calls come from the whole dose curve; as a rule, active = well fitted curve in the direction sought with a large enough effect; inconclusive = small, poorly fitted or top-dose-only effect, or another doubt; inactive = no such curve, though single readings can be large; an effect the other way counts as inactive or inconclusive. Potency is the fitted concentration of half-maximal effect.

SMILES	IkB signaling	ALOX15 inhib	Tau filament bind	Hsp90 Hop PPI	CRE-bla Fsk
Cc1ccc2c(c1)N(CCC(=O)NCCCOC(C)C)C(=O)C(C)O2 (stereo unspecified)	-2%	3%	-5%	0%	13µM*
O=C(c1ccco1)N1CCN(c2ncnc3c(-c4ccccc4)nsc23)CC1	?	-19%	29%	0%	4%
COc1ccc(N2CCN(Cc3nc4c(c(=O)n(C)c(=O)n4C)n3CCc3ccccc3)CC2)cc1	?	?	13µM*	-5%	?
Clc1ccc(OCc2nnc3n2N=C(c2ccc4c(c2)OCCO4)CS3)c(Cl)c1	2%	-20%	138%	-3%	13µM*
COc1cccc(C(=O)Nc2ccc(C(=O)OCc3cc(=O)n4nc(C5CC5)sc4n3)cc2)c1	0%	.	.	.	.
CCOC(=O)CCN1C(=O)[C@H]2[C@H]3[C@H](O)[C@H](O)C/C(=N/NC(=O)OCc4ccc(OC)cc4)[C@H]3CC[C@@H]2C1=O	.	4%[11.4 µM]	.	.	.
NC[C@@H]1O[C@H](O[C@@H]2[C@H](O[C@@H]3O[C@H](CO)[C@@H](O)[C@@H]3O)[C@@H](O)[C@@H](N)C[C@H]2N)[C@@H](N)[C@H](O)[C@@H]1O	2%[25.6 µM]	8%[25.6 µM]	-6%[25.6 µM]	2%[26 µM]	5%[17.1 µM]
N#CCSc1nc2cc(C(=O)N3CCC(C(N)=O)CC3)ccc2c2nc3ccccc3n12	-5%	-3%	5%	-10%	2.5µM*
CCc1ccc(-n2c(=O)c3c4c(sc3n(Cc3ccc(F)cc3)c2=O)CCCC4)cc1	4%	.	.	.	.
Oc1c(CN2CCc3ccccc3C2)cc(Cl)c2cccnc12	?	33%	92%	-20%[2.3 µM]	3%
C=CCn1c(-c2ccccc2)nc2nc3ccccc3nc21	-4%	8%	-3%	-1%	2µM*
C=CC(C)(O)CCCC(C)CCCC(C)CCCC(C)C (stereo unspecified)	-2%	10µM*	-20%	16%	17%
O=c1c(-c2ccccc2)nc2cnc(Oc3cccc(Cl)c3)nc2n1C1CC1	2%[11.4 µM]	-5%	-2%	-3%	?
CCN(CC)c1ccc(-n2cc3c(=O)n(C)c(=O)n(C)c3c2)cc1	0%	1%	?	?	10µM*
CCN1CCN(C(=O)c2cc3c(-c4ccc(Cl)cc4)nn(C)c3s2)CC1	-1%	-1%	99%	-4%[2.3 µM]	?
c1ccc(-c2nn3c(Cn4nnc5ccccc54)nnc3s2)cc1	5%	?	-6%	-1%	9%
CC(C)CC(C(=O)Nc1oc(-c2ccco2)c(-c2ccco2)c1C#N)N1C(=O)c2ccccc2C1=O (stereo unspecified)	?	25µM*	?	?	-8%
COc1cccc(C=Nc2ccc3c(c2)OCCO3)c1O	17%	-4%	-1%	-5%	4%
COc1ccc(-c2nnc(SCC(=O)Nc3cccc(Cl)c3)o2)cc1	1%	3%	134%	1%	4%
Cc1c2c(nc3c(C(=O)NC4CCCC4)cnn13)CCCC2	-1%	5%	6%	-3%	2.5µM*
CN(C)c1ccc(CNC(=O)CN2C(=O)CSc3ccc(S(=O)(=O)N4CCCC4)cc32)cc1	-2%	.	.	.	.
CCOC(=O)c1oc2ccccc2c1NC(=O)c1cc(OC)cc(OC)c1	5%	-14%	38%	0%	10µM*
Cc1ccc(-c2ccc(CCC(=O)O)n2NC(=O)c2cccs2)cc1	8%	-18%	-2%	-2%	-8%
Cc1ccc(C)n1NC(=O)c1cccs1	?	16µM*	-23%	-18%	?
CC(C)CC(=O)Nc1ccc(-c2cn3ccsc3n2)cc1	?	-8%	13µM*	-9%	12%
SMILES	IkB signaling	ALOX15 inhib	Tau filament bind	Hsp90 Hop PPI	CRE-bla Fsk
CNc1nc(-c2cccnc2)nc2ccccc12	-2%[11.4 µM]	-25%	-4%	-3%	?
Cc1oc2ncn(CC(C)C)c(=O)c2c1C(=O)NCCCN(C)Cc1ccccc1	-1%	.	.	.	.
O=c1oc2c3c4c(cc2s1)CCCN4CCC3	0%	?	25µM*	-28%	3%
Cc1ccn2c(c1)nc(=O)c1cc(S(=O)(=O)N3CCCCC3)c(Cl)cc12	1%	.	.	.	.
Cc1cc(O)c(C(C)(C)C)cc1Sc1cc(C(C)(C)C)c(O)cc1C	?	?	20µM*	-6%	?
C=CCCCCCCC=C	0%	2%	0%	-2%	1%
Clc1ccc2nc(NC3=NCN(CCN4CCOCC4)CN3)nc(-c3ccccc3)c2c1	-1%	4%	7.9µM*	-1%	?
Cc1nnc(OCc2nc3ccccc3n2C)c2ccccc12	8%	-5%	16%	-3%	2.5µM*
CC[C@H](NC(C)C)[C@H](O)c1ccc(O)c2[nH]c(=O)ccc12	0%	-5%[25.6 µM]	32µM*	0%	-11%
COc1ccc(-n2c(=O)c(-c3cccc(C#N)c3)nc3cnc(N4CCNCC4)nc32)cc1	-1%[11.4 µM]	-8%	-29%	-1%	10µM*
COc1ccc(-c2nc3cnc(N(C)C)nc3n(C3CC3)c2=O)cc1	-1%[11.4 µM]	-18%	201%	-9%	?
Cc1ccc2nsnc2c1S(=O)(=O)N1CCCC1	0%	2%	1%	-1%	2%
CC(C)C1N=C2c3ccccc3N=C(SCC(=O)NCc3ccc(Cl)cc3)N2C1=O (stereo unspecified)	0%	.	.	.	.
COc1cccc(C(=O)Nc2c(C(=O)NC(C)(C)C)oc3ccccc23)c1	3%	.	.	.	.
O=C(NCc1ccc2c(c1)CCN2C(=O)c1ccccc1)c1cc2ccccc2[nH]1	-1%	.	.	.	.
c1ccc(Cc2nnc3sc(-c4ccco4)nn23)cc1	4%	?	16µM*	-1%	-3%
COC(=O)c1cn(CCOc2ccccc2)c2ccccc12	1%	-3%	-8%	25µM*	8%
CCCCCCCCCC(=O)O[C@H](CC(=O)O)C[N+](C)(C)C	0%	-9%[25.6 µM]	?	-8%	-6%
C=CCn1c(CCC(=O)O)ccc1-c1ccc(OC)cc1	?	13µM*	-7%	-3%	-7%
COCC(=O)N1CCC[C@@]2(CCN(C(=O)Nc3cccc(C#N)c3)C2)C1	1%[11.4 µM]	-4%	-14%	0%	1%
CCCCOc1ccc(CNC(=O)Cn2ncn3c(cc4cc(F)ccc43)c2=O)cc1	3%	.	.	.	.
O=c1c(-c2ccccc2)nc2cnc(Oc3ccccc3)nc2n1C[C@H]1CCCO1	-3%[11.4 µM]	-3%	-16%	-1%	?
CCc1nc(N2CCC(C)CC2)c2oc3ccccc3c2n1	5%	-16%	23%	9%	10µM*
CN(C)c1ccc(/C=N/n2ncc3ccccc32)cc1	?	-2%	-26%	25µM*	?
O=C1COc2ccc(C(=O)CSc3nnc(-c4cccs4)n3Cc3ccccc3)cc2N1	?	-19%	118%	-6%	-4%
